± gives the standard deviation.
Each sequence was assayed on MILI (PIWIL2) piRISC loaded with piRNA #1 (26 nt) (assay: pre-steady-state target cleavage rate (min^-1); guide: piRNA #1 5'p-UGAGGUAGUAGGUUGUAUAGUAUCCA; MIWI and MILI are mouse PIWI proteins and EfPiwi is from a freshwater sponge; tags in brackets are library labels; higher = faster piRNA-guided slicing of the target). Settings: auxiliary factor: 500 nM mouse GTSF1.
Summary of the method: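 Active affinity-purified piRISC (1 nM) loaded with one synthetic guide was mixed with a transcribed, DNA-blocked target RNA library (0.1 nM), with or without 500 nM GTSF1 partner protein, in HEPES–potassium acetate buffer at 33 °C for 0–8 or 0–960 min. Uncleaved targets were sequenced, normalised to depth and to weakly complementary targets, and pooled across three trials, with k3 capped at 0.0001 min^-1. The pre-steady-state cleavage rate was determined with a burst-and-steady-state fit.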

Sequence	pre-steady-state target cleavage rate
GGAGACCAUAGUAUACAACCUACUACCACA	0.133 ± 0.015
GGAGACCUUACUAUUCAACCAACUACCUCA	0.00367 ± 0.0028
GGAGACCUAUGAUAACAACCUACUACCUGCA	0.00443 ± 0.0033
GGAGACCUAAGUAUUCAACCUACUACCUCA	0.0617 ± 0.0092
GGAGACCUAUGAUAACAACCUACUAUCCUCA	0.00426 ± 0.003
GGAGACCUAUGUAUAGAACGUACUACCUCA	0.00362 ± 0.0018
GGAGACCUAUGUAACAACCUACUACCUCA	0.0402 ± 0.0057
GGAGACCUUACUUUUCAACCUACUACCUCA	0.0874 ± 0.01
GGAGACCUAACUAUACAACCUACUACGCUCA	0.212 ± 0.042
GGAGACCUAUGUAUACAUCCUACUACCUGA	0.0651 ± 0.017
GGAGACCUAUGAAUACAACCUACUCACCUCA	0.004 ± 0.0026
GGAGACCUUACAAUACAACCAACUACCUCA	0.00567 ± 0.0032
GGAGUGGAUAGUAUACAACCUAGUACCUCA	0.0556 ± 0.0099
GGAGACCUAACUAUACAAGCUUCUACCUCA	0.0324 ± 0.01
GGAGACCUAUGAUUACAACGUACAACCUCA	0.00532 ± 0.0027
GGAGACCUAUGAUAUGUACCUAGUUCCUCA	< 0.0001
GGAGACCUAUCUUUAGAACCUACUACCUCA	0.0437 ± 0.0095
GGAGUGGAUUCUAUUCAACCUACUACCUCA	0.165 ± 0.008
GGAGACCUAACUAUACAACCUACUACCGUCA	0.15 ± 0.034
GGAGACCUAACUUUACAACCUACUUCCUCA	0.0099 ± 0.0053

Sequence	pre-steady-state target cleavage rate
GGAGACCAUACAAUACAACCAACUACCUCA	0.00736 ± 0.0032
GGAGACCUAUGAUAAUCAACCUACUACCUCA	0.00294 ± 0.0029
GGAGACCUAUGAUUAUCAACCUACUACCUCA	0.00367 ± 0.0025
GGAGACCUAUCUAUACACCUACUACCUCA	0.00467 ± 0.0029
GGAGAGGAUACUUUACAACCUACUACCUGA	0.0593 ± 0.011
GGAGACCUAUCUAUACAACGUACUAGCUCA	0.00553 ± 0.0029
GGAGACCUAUCUAUACUACCUACUACGUCA	0.0241 ± 0.0069
GGAGUGGAAUGUAUACAACCUACUACCUCA	0.0864 ± 0.0076
GGAGACCUUUCUAUACAACCUACAACCUCA	0.0806 ± 0.01
GGAGUGCAUACUAUACAACCUAGUACCUCA	0.0477 ± 0.0091
GGAGACCUAACUAUACAAGCAACUACCUCA	0.00654 ± 0.0041
GGAGACCUAUGUAUACUAGCUACUACCUCA	0.0336 ± 0.0059
GGAGACCUAUCUAUACAACCUACUAGCUGA	0.00493 ± 0.0036
GGAGACCUAUGAUUACAAGCUACUACGUCA	0.00819 ± 0.0037
GGAGUGGAUACUAUACCACCUACUACCUCA	0.188 ± 0.012
GGAGAGGAUACUAUACAUCCUACUACGUCA	0.00995 ± 0.003
GGAGAGGAUACUAUAAACCUACUACCUCA	0.0203 ± 0.0036
GGAGACCUUAGUAAACAACCUACUACCUCA	0.0245 ± 0.0059
GGAGUGGAUAGUAAACAACCUACUACCUCA	0.0879 ± 0.0084
GGAGACCUUACUAAACAACCUACAACCUCA	0.178 ± 0.025
